# Experimental data from article PMC9928087, “Plasmids manipulate bacterial behaviour through translational regulatory crosstalk”.
# Molecular target: T1, RsmQ (Pseudomonas fluorescens SBW25 plasmid …, UniProt UPI00015066B5 1-62)
# T1 sequence: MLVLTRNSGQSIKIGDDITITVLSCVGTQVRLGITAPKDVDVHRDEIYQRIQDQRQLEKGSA
# Test: SPR (ReDCaT); HBS-EP+ (10 mM HEPES, 150 mM NaCl, 3 mM EDTA, 0.05% v/v Tween 20, pH 7.4), 20 C, Biacore 8K, ReDCaT SA chip; high values mean tight binding
# Conditions: protein: recombinant; tags: C-terminal TEV site + 6xHis; chain copies: 2; structured_DNA
row,Sequence,binding signal
1,GCCCTGTGTCCACGGATTGGCACAA,82.5 ± 1.12 %Rmax
2,ATGGACGTCGCGCAGGAAGCGCAAA,83.5 ± 1.31 %Rmax
